# Test results as given in PubChem BioAssay.
# Several values for one entry are separate records, joined by “and”; a condition that tells them apart may be missing. Equal entries are not always repeated. Records with an inconclusive call do not appear. Activity calls are given as the source filed them. Rule as the data show it, unless noted: active = inhibition above about 80%; inactive = the rest.
# Legend:
# [1] = viability loss in pontine glioma line – cell-based, SU-DIPG-XXV, MIPE5.0, CellTiter-Glo, qHTS, dose response (AID 1347065; cut-off not given, nearly all actives have AC50 up to about 26 µM;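 also: cells exposed to compound for 48 hours before ATP readout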); conditions: CellTiter-Glo ATP luminescence
# [2] = JHH-DIPG-1 glioma cell viability, MIPE5.0 library, CellTiter-Glo luminescence, qHTS (AID 1347067; cut-off not given, nearly all actives have AC50 up to about 26 µM;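 also: cells exposed to compound for 48 hours before readout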); conditions: JHH-DIPG-1 glioma viability, CellTiter-Glo ATP luminescence
# [3] = growth inhibition of DIPG cells – cell-based, MIPE5.0 library, qHTS (AID 1347068; cut-off not given, nearly all actives have IC50 up to about 30 µM;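 as to IC50: cells exposed to compound for 48 hours before viability readout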); conditions: SU-DIPG-XXV viability
# [4] = viability loss with induced miR-34 in A549 – imaging, A549 dox-inducible miR-34, nuclei and caspase counts, primary screen (AID 1347080;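 active = compounds whose cell count with miR-34 switched on is under 0.7 times the count with it off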); conditions: A549 miR-34 inducible, Hoechst nuclei count, 48 h
# [5] = compounds altering HSF1 focus formation in cells – imaging, Selleck Cancer Library (AID 1347162; in the data active = plate-normalised HSF1 focus index below about 0.46); conditions: human cells, HSF1 nuclear foci imaging, at 10 µM; SSMD: measured here: HSF1 foci SSMD mean; cell count: measured here: cell number; plate-normalised HSF1 focus index: stronger effect = lower value
# [6] = MELAS cybrid and Rieske KO viability enhancers – cell-based, MELAS cybrids, Rieske KO mouse fibroblasts, CellTiter-Glo, primary screen (AID 1508586;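 active = mean z-score across replicates of 1.96 or higher in either the MELAS or the Rieske mutant cell line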;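 also: z relative to plate mean and SD of compound and empty wells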); conditions: low glucose
# [7] = target: NAD(+) hydrolase SARM1 (Homo sapiens) (UniProt Q6SZW1); assay: blocking NAD cleavage by SARM1 SAM-TIR – cell lysate, NAD-Glo luminescence (AID 1508614;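 active = compound whose remaining NAD level is above about 45 nM, limit read from the data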;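 also: higher remaining NAD means stronger inhibition of SARM1 NADase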); conditions: SAM-TIR HEK293T lysate NADase, at 1 µM, stronger effect = higher value
# NAD(+) hydrolase SARM1 (Homo sapiens), sequence (Q6SZW1 whole entry, looked up): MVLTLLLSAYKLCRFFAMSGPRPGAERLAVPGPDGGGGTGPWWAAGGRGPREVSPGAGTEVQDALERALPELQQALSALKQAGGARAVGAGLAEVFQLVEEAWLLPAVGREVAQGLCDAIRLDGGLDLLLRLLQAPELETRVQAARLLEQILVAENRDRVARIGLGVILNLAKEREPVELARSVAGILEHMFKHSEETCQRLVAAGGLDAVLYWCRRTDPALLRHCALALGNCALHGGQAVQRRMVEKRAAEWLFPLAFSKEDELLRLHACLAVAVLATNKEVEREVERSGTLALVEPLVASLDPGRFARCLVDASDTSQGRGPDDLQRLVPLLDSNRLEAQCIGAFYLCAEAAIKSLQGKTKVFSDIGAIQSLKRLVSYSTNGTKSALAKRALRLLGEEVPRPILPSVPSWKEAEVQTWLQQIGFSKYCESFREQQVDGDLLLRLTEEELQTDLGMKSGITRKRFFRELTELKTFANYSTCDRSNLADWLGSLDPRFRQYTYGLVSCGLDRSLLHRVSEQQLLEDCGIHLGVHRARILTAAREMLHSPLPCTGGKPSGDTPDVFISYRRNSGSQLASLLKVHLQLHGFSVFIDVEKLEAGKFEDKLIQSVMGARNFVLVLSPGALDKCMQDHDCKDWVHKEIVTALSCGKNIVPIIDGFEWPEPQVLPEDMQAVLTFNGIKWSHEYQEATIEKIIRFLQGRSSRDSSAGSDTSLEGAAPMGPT
# [8] = galactose survival enhancers in mitochondrial complex I cybrids – cell-based, galactose medium, ATP luminescence, primary screen (AID 1645843;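 active = z-score of at least 1.8 in each of two replicates, scored against plate mean and spread of sample wells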;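 also: positive z means more ATP and so rescue of galactose-driven cybrid death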); conditions: complex I mutant cybrid cells, 72 h, stronger effect = higher value
# [9] = growth inhibition, single agent or in combination, cell-based, chromothripsis tumors, cisplatin or BGB combos (AID 1671449); conditions: LFS_MB_P medulloblastoma cells;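 also: cells exposed for 96 hours; 0% = vehicle DMSO and 100% = killing by high DMSO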
# [10] = growth inhibition, single agent and combos, cell-based, chromothripsis tumors, cisplatin or BGB combos (AID 1671450); conditions: HDN33 neuroblastoma cells, stronger effect = higher value;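 also: cells exposed to compound for four days; 0% = vehicle DMSO and 100% = cell killing by high DMSO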
# [11] = growth inhibition, single agents and combos, ICB984, cell-based, cisplatin or BGB combos, synergistic combos for chromothripsis tumors (AID 1671451; call rule not given here;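 also: cells exposed for 96 hours before readout; 0% = vehicle DMSO and 100% = killing by high DMSO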); conditions: ICB984 medulloblastoma cells, drug combinations, stronger effect = higher value
# [12] = growth inhibition, single agents and combos, LFS_MB_1R, cell-based, cisplatin or BGB combos, synergistic combos for chromothripsis tumors (AID 1671452); conditions: LFS_MB_1R medulloblastoma cells, stronger effect = higher value;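 also: cells exposed for 96 hours before readout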
# [13] = growth inhibition, single agents and combos, HTB85, cell-based, BGB or cisplatin IC20 combos, synergistic combos for chromothripsis tumors (AID 1671453); conditions: HTB85 osteosarcoma cells, drug combinations, stronger effect = higher value;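 also: cells exposed for 96 hours before readout; 0% = vehicle DMSO and 100% = high DMSO killing control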
# [14] = growth inhibition, single agents and combos, CRL2098, cell-based, BGB or cisplatin IC20 combos, synergistic combos for chromothripsis tumors (AID 1671454); conditions: CRL2098 osteosarcoma cells, drug combinations, stronger effect = higher value;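 also: cells exposed for 96 h before readout; 0% = vehicle DMSO and 100% = killing by high DMSO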
# [15] = growth inhibition, single agents and combos, HD-MB03, cell-based, BGB or cisplatin IC20 combos, synergistic combos for chromothripsis tumors (AID 1671455; in the data active = inhibition above about 83%;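 also: 0% = vehicle DMSO and 100% = high DMSO as cytotoxic control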); conditions: HD-MB03 medulloblastoma cells, stronger effect = higher value
# [16] = target: Mitogen-activated protein kinase 7 (Homo sapiens) (UniProt Q13164); assay: Gal4-ERK5 driven luciferase induction – cell-based, HTS, primary screen (AID 1508626;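 active = luciferase signal above three times the same-plate solvent-only control wells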;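 also: luciferase driven by Gal4-ERK5 fusion binding five Gal4 sites before minimal TATA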); conditions: HeLa Gal4-ERK5 transactivation, 18 h, at 5 µM, stronger effect = higher value
# Mitogen-activated protein kinase 7 (Homo sapiens), sequence (Q13164 whole entry, looked up, the tested form may be a part): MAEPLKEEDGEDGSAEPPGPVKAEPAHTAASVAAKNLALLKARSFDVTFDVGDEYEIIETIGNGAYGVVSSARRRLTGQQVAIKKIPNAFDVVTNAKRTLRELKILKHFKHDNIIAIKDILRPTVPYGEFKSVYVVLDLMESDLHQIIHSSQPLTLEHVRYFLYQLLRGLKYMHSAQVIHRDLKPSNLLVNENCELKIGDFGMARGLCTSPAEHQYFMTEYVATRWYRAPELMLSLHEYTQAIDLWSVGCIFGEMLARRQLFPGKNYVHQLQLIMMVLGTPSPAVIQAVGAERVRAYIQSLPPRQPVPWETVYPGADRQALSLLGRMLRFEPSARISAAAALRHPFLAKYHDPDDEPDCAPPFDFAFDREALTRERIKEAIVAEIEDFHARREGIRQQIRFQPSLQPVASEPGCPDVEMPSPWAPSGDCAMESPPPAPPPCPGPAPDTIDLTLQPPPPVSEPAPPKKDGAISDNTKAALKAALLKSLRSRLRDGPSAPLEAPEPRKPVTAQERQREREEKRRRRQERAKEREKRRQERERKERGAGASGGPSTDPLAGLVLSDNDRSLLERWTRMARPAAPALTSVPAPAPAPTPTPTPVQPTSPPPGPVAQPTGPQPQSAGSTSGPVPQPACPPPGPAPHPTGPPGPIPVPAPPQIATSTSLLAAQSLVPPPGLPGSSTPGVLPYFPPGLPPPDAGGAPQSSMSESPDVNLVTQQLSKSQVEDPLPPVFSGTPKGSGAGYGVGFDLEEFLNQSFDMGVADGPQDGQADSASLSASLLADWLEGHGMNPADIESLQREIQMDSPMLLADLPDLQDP
# [17] = stronger effect = lower value, cell number ratio, induced over uninduced
# [18] = measured here: relative caspase fold change +Dox/-Dox
# [19] = measured here: total cells with miR-34 induction, stronger effect = lower value
# [20] = measured here: total cells without miR-34 induction
# [21] = at 0.5 µM, stronger effect = higher value
# [22] = measured here: combination with BGB IC20, at 0.005 µM
# [23] = measured here: combination with BGB IC40, at 0.005 µM
# [24] = measured here: combination with BGB IC40, at 0.05 µM
# [25] = measured here: combination with cisplatin, at 0.5 µM, stronger effect = higher value
# [26] = measured here: combination with cisplatin, at 5 µM, stronger effect = higher value
# [27] = measured here: with BGB IC20 combination, at 0.5 µM
# [28] = measured here: with cisplatin IC20 combination, at 0.5 µM
# [29] = measured here: 5 uM single agent, at 5 µM
# [30] = measured here: combination with cisplatin, at 0.5 µM
# [31] = measured here: combination with cisplatin, at 5 µM
# [32] = measured here: with BGB IC20, at 0.5 µM
# [33] = measured here: with BGB IC20, at 5 µM
# [34] = measured here: with cisplatin IC20, at 0.5 µM
# [35] = measured here: with cisplatin IC20, at 5 µM
# [36] = measured here: combination with BGB at IC20, at 0.5 µM
# [37] = measured here: combination with cisplatin at IC20, at 0.5 µM
# [38] = measured here: combo with BGB at IC20, at 0.5 µM
# [39] = measured here: combo with cisplatin at IC20, at 0.5 µM
compound,measurement,setting,value
Cc1ccsc1C(=CCCN1CCC[C@@H](C(=O)O)C1)c1sccc1C,outcome,[1],inactive
same,outcome,[2],inactive
same,outcome,[3],inactive
CNNCc1ccc(C(=O)NC(C)C)cc1,outcome,[1],inactive
same,outcome,[2],inactive
same,outcome,[3],inactive
same,fold change,[4]; [17],0.927 (inactive) and 0.93 (inactive) and 0.882 (inactive)
same,fold change,[4]; [18],0.658 and 1.32 and 1.82
same,cell count,[4]; [19],8930 and 9660 and 9580
same,cell count,[4]; [20],9640 and 10400 and 10900
same,SSMD,[5],2.76
same,cell count,[5],7850
same,plate-normalised HSF1 focus index,[5],1.17 (inactive)
same,z-score,"[6]; MELAS cybrid survival, CellTiter-Glo 48 h, stronger effect = higher value",-0.384 (inactive) and 0.576 (inactive)
same,z-score,"[6]; Rieske KO mouse fibroblast survival, CellTiter-Glo 72 h",-1.08 and 0.362
same,remaining NAD,[7],10 nM (inactive)
same,z-score,[8],-0.975 (inactive) and 0.615 (inactive)
same,inhibition,[9]; [21],-4.96% (inactive) and -7.28% (inactive)
same,inhibition,[9]; [22],0.865% and -3.27%
same,inhibition,[9]; [23],4.15% and 7.38%
same,inhibition,[9]; [24],-4.16% and -2.23%
same,inhibition,[9]; [25],-13.4% and -33.1%
same,inhibition,[9]; [26],33.1% and 11.1%
same,inhibition,"[10]; BGB combo, at 5 µM",11.7% and 16.1%
same,inhibition,[10]; at 0.5 µM,10.7% (inactive) and 6.09% (inactive)
same,inhibition,"[10]; cisplatin combo, at 5 µM",11.5% and 15.1%
same,inhibition,[10]; [27],8.82% and -6.43%
same,inhibition,[10]; [28],7.54% and 20.8%
same,inhibition,"[10]; single agent, at 5 µM",17.8% and 2.31%
same,inhibition,"[11]; BGB IC20 combo, at 0.005 µM",9.83% and 1.87%
same,inhibition,"[11]; BGB IC40 combo, at 0.005 µM",-24.6% and -19.9%
same,inhibition,"[11]; BGB IC40 combo, at 0.05 µM",-27.1% and 7.42%
same,inhibition,[11]; at 0.5 µM,-17.4% (inactive) and -14% (inactive)
same,inhibition,"[11]; cisplatin combo, at 0.05 µM",-31.7% and 4.83%
same,inhibition,"[11]; cisplatin combo, at 0.5 µM",-11.9% and -3.72%
same,inhibition,"[11]; cisplatin combo, at 5 µM",2.16% and -28.3%
same,inhibition,[11]; [29],3.31% and -11.8%
same,inhibition,[12]; at 0.5 µM,9.11% (inactive) and -17.9% (inactive)
same,inhibition,[12]; [24],11.1% and -7.89%
same,inhibition,[12]; [30],9.64% and -15.3%
same,inhibition,[12]; [31],-32.2% and -1.85%
same,inhibition,[13]; at 0.5 µM,-1.94% (inactive) and -4.22% (inactive)
same,inhibition,[13]; [32],2.72% and -14.1%
same,inhibition,[13]; [33],4.14% and -30.2%
same,inhibition,[13]; [34],-5.46% and -13.6%
same,inhibition,[13]; [35],-7.6% and -38.8%
same,inhibition,"[13]; single agent, at 5 µM",3.42% and -2.23%
same,inhibition,[14]; at 0.5 µM,3.58% (inactive) and -35.9% (inactive)
same,inhibition,[14]; [36],-18.3% and -64.1%
same,inhibition,[14]; [37],-1.94% and -14.9%
same,inhibition,[15]; at 0.5 µM,1.99% (inactive) and 3.37% (inactive)
same,inhibition,[15]; [38],-4.48% and 4.11%
same,inhibition,[15]; [39],6.48% and 0.786%
Nc1nc(=S)c2[nH]cnc2[nH]1,AC50,[1],1480 nM (active)
same,AC50,[2],1050 nM (active)
same,IC50,[3],4170 nM (active)
same,fold change,[4]; [17],1.16 (inactive)
same,fold change,[4]; [18],0.96
same,cell count,[4]; [19],1820
same,cell count,[4]; [20],1580
same,remaining NAD,[7],10 nM (inactive)
same,luciferase signal,[16],52 AU (inactive)
same,inhibition,[9]; [21],-26.3% (inactive)
same,inhibition,[9]; [22],-7.21%
same,inhibition,[9]; [23],-35.9%
same,inhibition,[9]; [24],-9.84%
same,inhibition,[9]; [25],-38.8%
same,inhibition,[9]; [26],-43.8%
same,inhibition,"[10]; BGB combo, at 5 µM",73.6%
same,inhibition,[10]; at 0.5 µM,33.6% (inactive)
same,inhibition,"[10]; cisplatin combo, at 5 µM",70.5%
same,inhibition,[10]; [27],23.3%
same,inhibition,[10]; [28],18.7%
same,inhibition,"[10]; single agent, at 5 µM",80.7%
same,inhibition,"[11]; BGB IC20 combo, at 0.005 µM",-12.4%
same,inhibition,"[11]; BGB IC40 combo, at 0.005 µM",-52.4%
same,inhibition,"[11]; BGB IC40 combo, at 0.05 µM",-32.5%
same,inhibition,[11]; at 0.5 µM,-36% (inactive)
same,inhibition,"[11]; cisplatin combo, at 0.05 µM",-37.7%
same,inhibition,"[11]; cisplatin combo, at 0.5 µM",-55.5%
same,inhibition,"[11]; cisplatin combo, at 5 µM",-19.8%
same,inhibition,[11]; [29],-9.37%
same,inhibition,[12]; at 0.5 µM,-22.2% (inactive)
same,inhibition,[12]; [24],5.91%
same,inhibition,[12]; [30],-61.3%
same,inhibition,[12]; [31],-34.3%
same,inhibition,[13]; at 0.5 µM,1.06% (inactive)
same,inhibition,[13]; [32],3.8%
same,inhibition,[13]; [33],46%
same,inhibition,[13]; [34],-7.75%
same,inhibition,[13]; [35],16.3%
same,inhibition,"[13]; single agent, at 5 µM",52.5%
same,inhibition,[14]; at 0.5 µM,-31.6% (inactive)
same,inhibition,[14]; [36],-18.7%
same,inhibition,[14]; [37],-26.5%
same,inhibition,[15]; at 0.5 µM,-3.75% (inactive)
same,inhibition,[15]; [38],-3.35%
same,inhibition,[15]; [39],-7.29%
